Measurements from the supplement of paper PMC3342239.
Where a name gives a salt, the structure may show the parent alone.

These molecules were tested on Saccharomyces cerevisiae (assay: fraction of cells in G1 phase (DNA content, flow cytometry); higher = more cells with unreplicated DNA (G1 delay)). Conditions: temperature: 30 C; YPD; JTY2953 pdr5 snq2 (sensitized); drug added to: cultures diluted from stationary phase; 6-7 h.
Summary of the method: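 S. cerevisiae in YPD at 30°C was treated with library drugs, with DMSO-only wells as reference. Sensitized JTY2953 cultures diluted 1∶200 from overnight received a final 20 µg/ml and were fixed after 6–7 h; other runs dosed dividing JTY2953 (fixed 6 h later) or BY4741 (4.33 h later). Ethanol-fixed cells were stained with SYTOX Green and 10,000 events read by flow cytometry. G1 fraction is the Dean-Jett-Fox G1 peak area over G1 plus G2/M areas.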

| SMILES | fraction of cells in G1 phase |
| --- | --- |
| CC(C)NCC(O)COc1cccc2ccccc12 (stereo not given) [Propranolol] (77.1155 µM) | 0.477 |
| CCCc1nc2c(C)cc(-c3nc4ccccc4n3C)cc2n1Cc1ccc(-c2ccccc2C(=O)O)cc1 [Telmisartan] (38.8627 µM) | 0.543 |
| CC(C)Nc1cccnc1N1CCN(C(=O)c2cc3cc(NS(C)(=O)=O)ccc3[nH]2)CC1 [Delavirdine mesylate] (43.8048 µM) | 0.487 |
| CCC1=C[C@@H]2CN(C1)Cc1c([nH]c3ccccc13)[C@@](C(=O)OC)(c1cc3c(cc1OC)N(C)[C@H]1[C@@](O)(C(=O)OC)[C@H](OC(C)=O)[C@]4(CC)C=CCN5CC[C@]31[C@@H]54)C2 [Vinorelbine] (25.6755 µM) | 0.481 |
| CN1CCN(CC(=O)N2c3ccccc3C(=O)Nc3cccnc32)CC1 [Pirenzepine 2HCl] (56.9133 µM) | 0.534 |
| C[C@H](N[C@@H](CCc1ccccc1)C(=O)O)C(=O)N1CCC[C@H]1C(=O)O [Enalaprilat] (57.4049 µM) | 0.491 |
| CC(C)(C)NC[C@H](O)COc1nsnc1N1CCOCC1 [Timolol maleate (s)] (63.2061 µM) | 0.499 |
| Cn1cnc([N+](=O)[O-])c1Sc1ncnc2[nH]cnc12 [Azathioprine] (72.1241 µM) | 0.465 |
| CC(=O)Nc1ccc(OCC(O)CNC(C)C)cc1 (stereo not given) [Practolol] (75.0911 µM) | 0.506 |
| CNCCC(Oc1ccc(C(F)(F)F)cc1)c1ccccc1 (stereo not given) [Fluoxetine HCl] (64.655 µM) | 0.17 |
